Measured values reported in the supplement of paper PMC6555819.

Experiments:
Experiment in all cases: PBM binding z-score (relative to random genomic background probes); higher = stronger binding; sequences stand for … in GC…GCGATTGACAGCGTAGAATGAAGG
[1] = tested on: RARb homodimer (NR concentration 270 nM)
Outline: (§1)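 For binding z-scores, the reference was random background probes on custom Agilent 4×180K protein-binding microarrays. These arrays were incubated 1 h with ligand-free nuclear receptor dimers in PBS pH 7.4, 2% milk, 0.02% Triton X-100, 1 mM DTT, 0.2 mg/mL BSA and 0.4 mg/ml salmon testes DNA. Fluorescence was scanned after antibody detection of each partner (one per run) and regression-normalized.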

[2] = tested on: RARg:RXRa (NR concentration 270 nM, RXRa partner concentration 90 nM)
Outline: as §1

[3] = tested on: RARg homodimer (NR concentration 270 nM)
Outline: as §1

[4] = tested on: RXRa DBDmut IVT, anti-RXR (DBD mutation: RXRa K156A/R161A, NR concentration 90 nM)
Outline: as §1

[5] = tested on: RXRa homodimer (NR concentration 180 nM)
Outline: as §1

[6] = tested on: THRa:RXRa (NR concentration 90 nM, RXRa partner concentration 90 nM)
Outline: as §1

[7] = tested on: THRa homodimer (NR concentration 90 nM)
Outline: as §1

[8] = tested on: VDR:RXRa (NR concentration 270 nM, RXRa partner concentration 90 nM)
Outline: as §1

[9] = tested on: VDR homodimer (NR concentration 270 nM)
Outline: as §1

Row | Sequence | PBM binding z-score [1] | PBM binding z-score [2] | PBM binding z-score [3] | PBM binding z-score [4] | PBM binding z-score [5] | PBM binding z-score [6] | PBM binding z-score [7] | PBM binding z-score [8] | PBM binding z-score [9]
1 | TCATATAGGTGATACAGGTGAAAGTCGGCATCTA | 1.08 | 0.874 | 0.742 | 1.16 | 1.34 | 0.983 | 0.0719 | 1.19 | 0.258
2 | GGAACGAGGGCAACTTGATAGCAGAGTTTGATGG | 1.42 | 1.7 | 2.17 | 2.2 | 1.13 | 1.26 | 0.0506 | 0.718 | 1.35
3 | GCTATTAGTTGAAAGGGCAACGGAATGATTCTCG | 1.94 | 1.36 | 1.26 | 0.668 | 1.2 | 0.463 | -0.221 | 0.383 | 0.0426
4 | ACTCGGAGGACAAAGGTCAGAGGTACGCCAGTGA | 4.58 | 5.98 | 5.03 | 0.647 | 5.39 | 3.49 | 0.633 | 3.52 | 1.68
5 | GCGACCGGGGCATCAGCAGGTTACCATAACTTAA | 1.37 | 2.27 | 1.64 | -0.302 | 0.943 | 1.61 | 0.295 | 0.435 | -0.185
6 | CGAGACAGGTGAAAGGTAACTCAGTCTGGTACGC | 0.817 | 1.2 | 0.702 | -0.262 | 2.11 | 0.861 | -0.303 | 0.633 | -0.342
7 | CCTTACGGGCCACTGACAGGTTATAGCATTTGGA | 0.8 | 0.731 | 0.737 | -0.085 | 0.326 | 0.0187 | -0.159 | -0.202 | -0.034
8 | AGCCAAAGTTCATCTAGGTAACGTAAGATATGCT | 4.1 | 5.56 | 5.88 | 4.5 | 4.72 | 3.15 | 0.256 | 4.48 | 5.28
9 | CGTCCAAGGTCAGCAGGTCAATGAAAGCGACGTG | 5.24 | 6.59 | 6.73 | 2.62 | 5.64 | 4.03 | 2.46 | 4.68 | 2.23
10 | CGAACTAGGTCATTGCCAGGACAGTGAATAGTAA | 2.72 | 4.1 | 4.21 | 2.5 | 2.73 | 3.32 | 1.54 | 2.42 | 1.49
11 | CGTCCAGGGTCAATGCTAGGTCAGTGAAAGCATT | 4.65 | 7.39 | 5.63 | 2.78 | 5.37 | 4.35 | 1.79 | 4.9 | 2.33
12 | TCTTGTAGATCAAGCAGGTTACGAAAGCCTGAGT | 0.377 | 0.206 | -0.118 | 0.652 | 0.618 | 0.537 | -0.421 | 0.633 | -0.206
13 | CCTATTAGTTGACCATAAGCGCAACCGAAGCTCG | 0.669 | 0.621 | 0.455 | 0.856 | 0.371 | 0.364 | 0.809 | 1.05 | 0.721
14 | CGAACTAGGTCATTGAGAGGACAGTGAATAGTAA | 3.22 | 5.93 | 4.96 | 2.07 | 3.22 | 3.42 | 1.08 | 2.92 | 1.56
15 | TCGAGTAGGTTAGTCGGGGCGTTCAGCCAACATA | -0.146 | -0.702 | -0.632 | 0.213 | -0.538 | 0.808 | -0.254 | 1.48 | -0.484
16 | ATCTCTAGGTAACAAGTTCAGTCAAAGAGAGGAC | 1.92 | 1.45 | 1.43 | 1.09 | 0.866 | 1.62 | 1.12 | 1.74 | 2.65
17 | CGTCCATGGTCAGAGAGGTCAGTGAATGCCGAGT | 4.09 | 3.16 | 4 | 0.839 | 2.97 | 2.58 | 0.835 | 4.63 | 2.63
18 | CTCGGAAGGTCGGTTGAGGTGAGTATACGGATAA | 1.62 | 1.28 | 1.86 | 0.318 | 0.83 | 4.59 | 1.32 | 1 | 0.205
19 | TCATATAGGTAAAAGGTGAAAGCCGGTGTGGTAA | 1.74 | 2.11 | 0.955 | 1.45 | 2.92 | 1.56 | 8.19e-05 | 1.62 | -0.0743
20 | CTCGAAAGGTGGGTTGAGGTGAGTATACGGATAA | 1.3 | 0.297 | 0.548 | -0.0446 | 0.396 | 4.18 | 1.75 | 0.817 | 0.756
21 | TCGAGTAAGTTAGTCGGGGCATTCAGCCAACATA | -0.375 | -0.647 | -0.674 | 0.38 | -0.255 | 0.0972 | -0.58 | -0.133 | -0.125
22 | GCTGCTAGGTCAGGTTGCTCAGCTAACGGGTACG | 2.14 | 2.32 | 2.99 | 0.623 | 0.855 | 1.49 | 0.194 | 0.0611 | 0.297
23 | GCTAGCAGGCCATTTGGGTCCCTCAATGACGGGC | -0.901 | -0.417 | -0.379 | -0.721 | -0.4 | 0.249 | -1.01 | -0.73 | -0.499
24 | AATACAGGGTCATCGTAGGCCAGACTACGCACAG | 2.36 | 5.54 | 5.13 | 3.61 | 6.23 | 4.74 | 1.68 | 5.11 | 2.65
25 | CGTCCAAGGTCATAGGAGGTCAGTCAAGACAGAT | 5.57 | 6.78 | 7.57 | 3.37 | 6.76 | 5.43 | 3.34 | 6.72 | 4.33
26 | TCTATTTGTTGATTAGGGCAACCGAAACAGCGGA | 0.77 | 0.864 | 0.859 | 1.28 | 0.492 | 0.89 | 0.561 | 0.823 | 0.505

Row | Sequence | PBM binding z-score [1] | PBM binding z-score [2] | PBM binding z-score [3] | PBM binding z-score [4] | PBM binding z-score [5] | PBM binding z-score [6] | PBM binding z-score [7] | PBM binding z-score [8] | PBM binding z-score [9]
27 | CCGAGTAGGTTATGGGACATTCAGGCAACGGTGA | 0.969 | 0.533 | 0.86 | 0.181 | 0.607 | 0.565 | 0.413 | 0.258 | 0.326
28 | TATATTAGTTGATTAGGGCAACCGAAACAGCGGA | 0.779 | 0.789 | 1.19 | 0.252 | 0.43 | 0.944 | 0.495 | 0.452 | 0.982
29 | TCTGCTAGGTCAGTTGGTCAGCAAACGAGCTGCC | 2.52 | 2.78 | 3.8 | 0.526 | 0.98 | 1.35 | -0.0215 | 0.276 | -0.695
30 | CGTCCAAGCTCAATGCTAGGTCAGTGAAAGCATT | 1.84 | 0.587 | 0.598 | -0.0158 | -0.025 | 1.09 | 0.344 |  | -0.453
31 | GCTTGTAAATCAAGGTTAAGAAAGACTAAGCTAA | 0.189 | 0.539 | 0.0583 | 0.137 | 0.942 | 1.5 | -0.456 | 0.379 | -0.374
32 | CCTAGCATGCCAGGGTCACTCAAGCATTTCGCTT | 2.54 | 2.81 | 2.01 | 0.413 | 3.35 | 2.95 | 1.01 | 2.59 | 0.827
33 | TCTTGTAGGTCAGCAGGTTAAGAAAGCTGGCCAA | 3.05 | 4.48 | 4.43 | 0.785 | 3.23 | 1.97 | -0.325 | 3.54 | 0.0594
34 | CCTAGTTGGTCAAGGTCAGACACGCTATAGGTAC | 3.62 | 3.19 | 3.82 | 1.56 | 2.73 | 3.34 | 2.57 | 2.83 | 2.29
35 | CGTCCAAGGTCAAAGGTCAGTGATGAGATGACGG | 5.76 | 8.67 | 7.8 | 3.72 | 10.1 | 4.87 | 3.03 | 6.62 | 4.03
36 | ATCGAAAGGTCGACGGTGAGTATACCCACCCGAA | 2.53 | 4.19 | 3.92 | 0.878 | 4.27 | 1.88 | -0.262 |  | 0.289
37 | CCTTACGGGTGAAGGTTATAGCACGGGTGGTACG | 0.868 | 0.873 | 0.868 | -1.61 | 1.23 | 0.509 | 0.0246 | 0.0707 | -0.283
38 | GCTTGTAGAACAAGGTTAAGAAAGACTAAGCTAA | -0.00172 | 0.534 | 0.188 | -0.0592 | 0.633 | 0.947 | -0.592 | 0.106 | -0.315
39 | TAGCCTAGGTCTTGGGCCAGTATACCACGCGAAC | 0.192 | -0.191 | -0.198 | -0.835 | -0.0837 | 0.0232 | 0.0319 | -0.455 | -0.506
40 | TCTAGCGGGCCAGAGGGTCACTCAAGAGGTACGG | 2.86 | 2.61 | 1.98 | 0.0957 | 2.37 | 1.51 | -0.522 | 1.29 | 0.587
41 | AGAACGAGGGCAATGGGTTGATAGCACGGGTGGC | 1.6 | 1.47 | 1.68 | 1.84 | 1.09 | 1.12 | 0.645 | 5.47 | 4.19
42 | AGAATGAGCTTACCAAAGATCAGGGAAACGCTTG | -0.958 | -0.0102 | -0.129 | -0.777 | 0.323 | -0.369 | -0.963 | -0.591 | -0.938
43 | TTACCAAGGTGAGCTGAGGTCGTTGATCCAACTC | 1.78 | 1.24 | 1.11 | 0.206 | 1.53 | 4.79 | 1.88 | 4.19 | 2.5
44 | TCATACAGGTAAACAGGTGAAAGTCCGTAAGTTA | 1.16 | 0.793 | 0.447 | 1.62 | 1.12 | 1.05 | 0.697 | 1.2 | 0.33
45 | GCGACGGGGGCATCAGCAGGTTACCATAACTTAA | 2.43 | 5.01 | 2.7 | 3.03 | 3.26 | 3.25 | 1.61 | 3.67 | 1.88
46 | AATACAGGGTCACCGTAGGCCAGAGTACGCACAG | 3.94 | 6.08 | 5.9 | 2.62 | 7.11 | 4.55 | 1.77 | 5.2 | 2.81
47 | GGAACGAGGGCAAGTTGATATCAGAGTTTGATGG | 1.7 | 1.66 | 2.58 | 2.63 | 0.916 | 1.46 | 0.151 | 1.42 | 2.21
48 | TTACCAAGGTGAAAGTTCGTTGATGCACGCCTTG | 1.67 | 2.35 | 1.2 | 1.14 | 2.86 | 2.41 | 0.508 | 2.12 | 2.05
49 | CCTACTGGGCCTAGGTCATTGATCAGTCAAAGCA | 2.06 | 2.02 | 1.46 | -0.592 | 1.34 | 2.07 | 0.765 |  | 0.74
50 | CCAGACTGGTGAAAGGTAACTCAGTCTGGTACGC | 0.104 | 0.0585 | -0.236 | -0.492 | 0.524 | 0.18 | -0.494 | -0.0185 | -0.181
51 | CGTCGAAGTTCAACTAAGGTAACGTAAAGCACGC | 2.89 | 3.53 | 3.67 | 3.86 | 2.69 | 4.97 | 2.11 | 3.43 | 2.88
52 | TCTTGTAGATCAACAGGAGCTTAAGAAAGATCGA | -1.46 | 0.118 | -0.187 | -0.0794 | -0.154 | -0.552 | -1.65 | -0.21 | -0.768
